Results on six compounds are retold here after PubChem BioAssay (NCATS).

Records with an inconclusive call do not appear. Activity calls are given as the source filed them. Unless noted, calls follow the shape of the dose curve; as a rule, active = well fitted curve in the direction sought with a large enough effect; inconclusive = small, poorly fitted or top-dose-only effect, or another doubt; inactive = no such curve, though single readings can be large; an effect the other way counts as inactive or inconclusive.

Experiment [1] concerns the target Thyrotropin-releasing hormone receptor (Homo sapiens) (UniProt P34981). The experiment can be described thus: qHTS for Small Molecule Agonists and Allosteric Enhancers of Human TRH Receptor: Validation Screen for Agonists (AID 493127;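 active = calcium activation more than 3 SD above the typical response in the agonist read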;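 also: intracellular calcium rise by fluo-8 fluorescence before TRH EC20 addition; 0% is about no effect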). The note with it: TRH receptor agonist cell assay; at 2 µM; stronger effect = higher value. The procedure, abridged: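 Read-out: intracellular calcium release measured kinetically by FDSS (fluo-8, ex 480/em 530 nm), 1 reading/s after a 10-cycle baseline. TRHR cells, 2000/well, cultured 18 h at 33.5C, dye-loaded at room temp. Compound-evoked positive calcium signal flags agonists.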
In general terms: In qHTS, concentration-response curves come from the screen itself.

Experiment [2] deals with Galactokinase (Homo sapiens) (UniProt P51570). The experiment can be described thus: qHTS Validation Assay for Inhibitors of Human Galactokinase (GALK) (AID 493189). Also: 0% is about no effect. The note with it: purified human GALK enzyme activity, qHTS 7-point titration; series mostly up to 57.5 µM. The procedure, abridged: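 Compounds were pin-transferred into ATP buffer, then GALK-galactose mix was added (final 5 nM enzyme, 100 uM galactose, 35 uM ATP). After 1 h at room temperature, remaining ATP was measured luminescently.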
Chain of Galactokinase (Homo sapiens) (P51570 whole entry, looked up): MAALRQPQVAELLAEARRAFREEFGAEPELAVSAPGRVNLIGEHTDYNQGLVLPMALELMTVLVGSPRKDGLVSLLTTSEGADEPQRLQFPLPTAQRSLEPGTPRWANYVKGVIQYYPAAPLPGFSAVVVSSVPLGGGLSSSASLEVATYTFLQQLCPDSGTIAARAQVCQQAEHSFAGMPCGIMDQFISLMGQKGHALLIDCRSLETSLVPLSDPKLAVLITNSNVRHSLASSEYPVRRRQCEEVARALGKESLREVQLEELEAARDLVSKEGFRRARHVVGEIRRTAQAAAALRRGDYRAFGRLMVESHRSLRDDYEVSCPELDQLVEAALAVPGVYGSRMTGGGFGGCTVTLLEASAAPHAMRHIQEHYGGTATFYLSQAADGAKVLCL

Experiment [3] in a line: Validation screen for small molecules that induce DNA re-replication in SW480 colon adenocarcinoma cells (AID 504364). Also: 0% is about no effect. The note with it: DNA re-replication phenotype (high-content imaging); series mostly up to 46.1 µM. The procedure, abridged:
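Read-out: total Hoechst intensity of nuclei by fluorescence scanning imager; hits raise the fraction of nuclei with elevated DNA content. Cells received compound for 48 hr at 37 C before a 40 min stain.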

A short description of experiment [4]: qHTS for Inhibitors of Plasmodium falciparum (DD2) proliferation (AID 504314).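 Also: parasite DNA measured by SYBR Green fluorescence after red cell lysis; plate controls were DMSO vehicle for no effect and artemisinin wells for full effect.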 The settings on record: P. falciparum Dd2 in erythrocytes, SYBR Green growth, 72 h; series mostly up to 6.11 µM. An excerpt:
Plasmodium falciparum is a virulent malarial parasite that kills 1-2 million people worldwide each year. Malaria not only inflicts tremendous suffering and morbidity on the human population, but has dramatically influenced the course of civilization with profound sociological and economic implications (Shah, S. 2010). Transmitted by mosquitoes, the sporozoite form of the parasite enters the blood stream to infect hepatocytes, where they become merozoites that infect red blood cells (erythrocytes). Within erythrocytes, merozoites begin a […] cycle of growth and division, after which the parasite is released to infect new red blood cells. Gametocytes, which form within erythrocytes as well, circulate in the bloodstream and are ingested by the mosquito, thereby completing the life cycle (see CDC website). To profile malarial lines for differential chemical responses and to identify inhibitors of malarial growth, an assay that measures P. falciparum growth and replication within erythrocytes was employed. […] Because mature erythrocytes lack DNA, only Plasmodium-derived DNA is detected. […]
Bennett TN, Paguio, M., Gligorijevic, B., Seudieu, C., Kosar, A. D., Davidson, E., and Roepe, P. D. Novel, rapid, and inexpensive cell-based quantification of antimalarial drug efficacy Antimicrobial Agents Chemother. […]

Experiment [5] in a line: qHTS for Inhibitors of Plasmodium falciparum (GB4) proliferation (AID 504315).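 Also: 0% = DMSO vehicle and -100% = 0.29 µM artemisinin control; nearly all actives have a fitted effect of over 50% in size.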 The settings on record: P. falciparum GB4 in erythrocytes, SYBR Green DNA, 72 h; series mostly up to 6.7 µM. An excerpt: (§1) Plasmodium falciparum is a virulent malarial parasite that kills 1-2 million people worldwide each year. Malaria not only inflicts tremendous suffering and morbidity on the human population, but has dramatically influenced the course of civilization with profound sociological and economic implications (Shah, S. 2010). Transmitted by mosquitoes, the sporozoite form of the parasite enters the blood stream to infect hepatocytes, where they become merozoites that infect red blood cells (erythrocytes). Within erythrocytes, merozoites begin a […] cycle of growth and division, after which the parasite is released to infect new red blood cells. Gametocytes, which form within erythrocytes as well, circulate in the bloodstream and are ingested by the mosquito, thereby completing the life cycle (see CDC website). To profile malarial lines for differential chemical responses and to identify inhibitors of malarial growth, an assay that measures P. falciparum growth and replication within erythrocytes was employed. This assay uses a DNA binding fluorescent dye (SYBR Green) to detect parasite DNA following cell lysis. Because mature erythrocytes lack DNA, only Plasmodium-derived DNA is detected. The P. falciparum line cp250, derived from a malarial isolate from Cambodia, (Mu, J., et al. 2010) was added to the panel of lines, Dd2, HB3, 7G8 and GB4 in this study. […]

Experiment [6] in a line: qHTS for Inhibitors of Plasmodium falciparum (7G8) proliferation (AID 504316).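 Also: 0% = DMSO vehicle and -100% = 0.29 µM artemisinin full kill; nearly all actives have a fitted effect of over 65% in size.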 The settings on record: P. falciparum 7G8 in erythrocytes, SYBR Green DNA, 72 h; series mostly up to 6.7 µM.
Description: as §1

Experiment [7] in a line: qHTS for Inhibitors of Plasmodium falciparum (CP250) proliferation (AID 504320).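 Also: plate controls were DMSO vehicle for no effect and 0.29 µM artemisinin control for full effect.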 The note with it: P. falciparum CP250 in erythrocytes, SYBR Green DNA, 72 h; series mostly up to 6.7 µM.
Description: as §1

Experiment [8] is described as follows: Validation screen for small molecules that induce genotoxicity in human embryonic kidney (HEK293T) cells expressing luciferase-tagged ELG1 (AID 493106). Also: potency is read from the fitted curve at half-maximal effect. The note with it: luminescence. The procedure, abridged:
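qHTS format; 2,000 HEK293T ELG1-luc cells/well; 23 nL compound via pin tool; 16 hr, 37 °C/5% CO2; ONE-Glo, 30 min RT; luminescence read.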

A short description of experiment [9]: Nrf2 qHTS screen for inhibitors: Validation (AID 493153; active = well fitted inhibition curve with a large enough effect in the main read-out, with a control signal flat, not every such curve was filed as active). The settings on record: A549 ARE-Fluc reporter, 18-24 h; viability change: measured here: cytotoxicity max response; luciferase luminescence, at 46.1 µM (top of the series). In outline:
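Concentration-response test in A549 ARE_Fluc reporter cells (5% FBS OPTI-MEM), compound exposure 18-24 h at 37°C, 5% CO2. Cell viability measured first by CellTiter-Fluor fluorescence; ARE-driven luciferase luminescence then measured as Nrf2 activity.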

Experiment [10] has as its target Peptidyl-prolyl cis-trans isomerase NIMA-interacting 1 (Homo sapiens) (UniProt Q13526). The experiment can be described thus: qHTS Validation Assay to Find Inhibitors of Pin1 (AID 504536; active = well fitted inhibition curve with a large enough effect in the polarisation, with a control signal flat, not every such curve was filed as active; the % refers to the polarisation;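 also: 0% = full Pin1 enzyme wells and -100% = no-enzyme wells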). The note with it: Pin1 fluorescence polarization peptide binding assay; series mostly up to 57.5 µM. In outline: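 Fluorescence polarization competition: compounds (titration) displace HiFluor-488-labeled Pin1-1b peptide from Pin1 (0.3 uM final) in pH 7.5 HEPES buffer with DTT, 10 min at room temperature; %Activity normalized to no-enzyme wells, curves fitted.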

Chain of Thyrotropin-releasing hormone receptor (Homo sapiens) (P34981 whole entry, looked up): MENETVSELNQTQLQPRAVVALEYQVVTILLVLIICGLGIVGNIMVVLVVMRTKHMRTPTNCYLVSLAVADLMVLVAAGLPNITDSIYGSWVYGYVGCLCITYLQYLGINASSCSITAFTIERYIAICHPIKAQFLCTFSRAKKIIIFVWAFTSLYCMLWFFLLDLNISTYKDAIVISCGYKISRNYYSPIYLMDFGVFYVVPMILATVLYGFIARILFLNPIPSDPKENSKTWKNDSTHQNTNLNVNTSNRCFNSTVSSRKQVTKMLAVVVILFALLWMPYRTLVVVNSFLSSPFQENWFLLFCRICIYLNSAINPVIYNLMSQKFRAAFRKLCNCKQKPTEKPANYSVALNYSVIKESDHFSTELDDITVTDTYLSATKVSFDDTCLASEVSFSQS
Chain of Peptidyl-prolyl cis-trans isomerase NIMA-interacting 1 (Homo sapiens) (Q13526 whole entry, looked up): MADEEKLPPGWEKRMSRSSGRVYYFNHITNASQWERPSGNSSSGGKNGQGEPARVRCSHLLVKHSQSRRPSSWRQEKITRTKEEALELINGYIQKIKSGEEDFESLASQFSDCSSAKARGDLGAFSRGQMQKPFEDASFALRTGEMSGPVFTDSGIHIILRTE

Take `Cc1cc(C)c(NC(=O)C[C@H](CC(=O)O)c2cccc3ccccc23)c(C(=O)N2CCC3(CCCC3)CC2)c1`: the activation in [1] is 0.125% (inactive). For the same compound, the outcome in experiment [2] and in experiment [3] was inactive.
Take `O=c1[nH]c(=O)n([C@H]2C[C@H](O)[C@@H](CO)O2)cc1/C=C/Br`: in experiment [1], the activation is 0.938% (inactive). The result in experiment [2] and in experiment [3] was inactive.
With `O=C(NCCNCC(O)COc1ccc(O)cc1)N1CCOCC1` (stereo not drawn), the activation in experiment [1] was 1% (inactive). Moreover, the result in [2] and in experiment [3] was inactive.
With `C[C@@](Cc1ccc(O)c(O)c1)(NN)C(=O)O`, the activation in [1] is 0.562% (inactive). Besides, the outcome in [2] and in experiment [3] was inactive.
As for `Cc1c(O)c(=O)ccn1C`, the result in [4], in experiment [5], in [6] and in [7] was inactive.
Take `Oc1ccc(/C=C/c2cc(O)cc(O)c2)cc1`: the Potency in experiment [8] is 2910 nM (active). The activation in experiment [1] was 0.812% (inactive). Besides, the call in experiment [9], in experiment [2], in experiment [3] and in [10] was inactive. In experiment [9], the viability change is -6.91%.
